Hit rate of the full screen: of about 370,000 compounds, about 2,400 (0.65%) were called active.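 The calls were made as follows: active = inhibition above the screen-wide mean plus 3 SD (cut at about 13% in these data); inactive = the rest.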 Many of the other results were omitted from the sample, so actives are more common in it than they were.
Tested on: HIV-1 integrase (with human LEDGF/p75)
Test: blockers of LEDGF/p75-dependent integrase strand transfer – biochemical, TR-FRET, high throughput, primary screen (AID 743269);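 also: signal is the Cy5 over europium emission ratio at 671 and 618 nm; 0% = plate median of compound wells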
Settings: TR-FRET IN-LEDGF/p75 DNA integration, Eu/Cy5; at 3.7 µM; hits give high values

inhibition, active:
O=C1C=CC(=O)N1c1ccc(N2CCCCC2)cc1 14.3%
Cc1sc2nc(SCC(=O)c3ccc(O)c(O)c3)n(Cc3ccco3)c(=O)c2c1C 34.8%
Cn1c(SCc2nc3ccccc3s2)nnc1-c1ccc2c(c1)OCO2 14.7%
O=C(CN1CCN(S(=O)(=O)c2cc(Cl)ccc2Cl)CC1)c1ccc(O)c(O)c1 50.6%
Cc1cc(C(=O)N/N=C/c2ccc(O)c([N+](=O)[O-])c2)c(C)n1-c1ccc(F)cc1 18.1%
Cc1cc(SCC(=O)NCCN2C(=O)CSC2=O)nc2ccccc12 24.8%
CCOC(=O)c1ccc(NC(=O)CSc2ncccn2)cc1 21.2%
CN(C(=O)COC(=O)c1cc(-c2ccco2)nc2ccccc12)C1CCS(=O)(=O)C1 (stereo unspecified) 30.7%
CN(C)[C@@H]1C(=O)C(C(N)=O)=C(O)[C@@]2(O)C(=O)C3=C(O)c4c(O)ccc(Cl)c4[C@@H](O)[C@H]3C[C@@H]12 38.5%
O=c1ccc2c(-c3ccccc3S(=O)(=O)O)c3ccc(O)c(O)c3oc-2c1O 84%
Cn1ccc(=Nc2ccc(NC(=O)c3ccc(N=c4ccn(C)c5ccc([N+](=O)[O-])cc45)cc3)cc2)cc1 19.9%
NNc1cccc(C=Cc2ccccc2)cc1=O 29.3%
Clc1cc(NC2CCCCC2)ncn1 21.7%
COc1ccc(C(=O)/C=C/c2ccc(-c3ccccc3)cc2)cc1CSCC(=O)O 13.5%
CN(C)/C=C/C(=O)c1cnc2sccn2c1=O 16.3%
COc1ccc2c(c1)c(=Cc1ccc(N(C)C)cc1)c1cc(-c3ccccc3)[n+](C)n12 18.8%
CC(=O)Nc1ccc(C(=O)Nc2nc(-c3cc(C)n(Cc4ccccc4)c3C)cs2)cc1 17.7%

inhibition, inactive:
O=C1CC[C@@]23CCCN2C(=O)CCC[C@H]3[C@H]1Cc1ccccc1 -0.34%
CCCNC(=O)C1(C)CCN1C(=O)Cc1ccc(-c2ccccc2)cc1 (stereo unspecified) 0.51%
O=C(CCCCCN1C(=O)C2C3C=CC(C3)C2C1=O)Nc1ccccn1 (stereo unspecified) 1.71%
COC(=O)c1cccc(Cn2ccc3ccc(-c4ccc5ccn(C(=O)c6ccccc6C)c5c4)cc32)c1 1.28%
COC(=O)[C@]12C[C@H](CC(=O)N3CCOCC3)C(=O)N(Cc3ccc(Cl)cc3Cl)C1=C[C@H](C(C)C)O[C@@H]2C1CC1 -2.5%
Cc1c(C(C)c2ccccc2O)[nH]c2ccccc12 (stereo unspecified) -2.27%
COc1ccc(CSc2nnc(-c3cccc(C)c3)n2C)cc1 1.05%
COc1ccc(CCNC(=O)CSc2nc3c([nH]2)c(=O)n(C)c(=O)n3C)cc1 0.75%
NS(=O)(=O)c1cccc(NC(=O)COC(=O)/C=C/c2ccco2)c1 -1.8%
CCOC(=O)C1CCN(C(=O)C(C)(C)NC(=O)Nc2ccccc2Cl)CC1 -0.46%
CN(C(N)=NC(=O)/C=C/c1ccccc1)C(C#Cc1ccccc1)Cc1ccccc1 (stereo unspecified) 2.02%
C/C(=N\Nc1ccc(Cl)nn1)c1ccccc1O -4.19%
O=C(CSc1nc2ccccc2s1)NN=Cc1ccc(O)cc1O -3.78%
N[C@@H](Cc1ccccc1)C(=O)N1CCC[C@@H]1C(=O)N1CCC2CCN(S(=O)(=O)c3ccccc3)CC21 (stereo partly specified) 3.42%
COC(=O)c1ccccc1-n1cc(COC(=O)NCCc2ccccc2)nn1 -3.43%
COC(=O)C[C@@H]1CC[C@@H]2[C@@H](COc3ccc(NC(=O)Nc4ccc(F)c(F)c4)cc3C(=O)N2C)O1 0.03%
CC(=O)c1ccc(OCC(=O)N(C)C2CCS(=O)(=O)C2)cc1 (stereo unspecified) 1.55%
CC(CCN1CCC(C(O)(c2ccccc2)c2ccccc2)CC1)Oc1ccc([N+](=O)[O-])cc1Cl (stereo unspecified) 5.97%
COCCCNC(=O)C[C@H]1C[C@@]2(C(=O)OC)C(=C[C@H](C(C)(C)C)O[C@@H]2C)N(Cc2ccc(Cl)cc2Cl)C1=O 2.76%
O=S1(=O)c2c(cccc2N2CC[C@H](O)C2)O[C@@H]2CCN1C2 1.21%
CCOc1ccc(NC(=O)c2cccc3c2C(=O)N(CC2CCCO2)C3)cc1 (stereo unspecified) 0.61%
O=C(N/C(=C\c1ccc(O)cc1)C(=O)N1CCCCC1)c1ccccc1 3.65%
COc1ccc(S(=O)(=O)N2CCOCC2)cc1C(=O)NC1CCCCC1 1.4%
CCn1c2ccccc2c2cc(NC(=O)CSc3nnc(-c4ccccc4)n3-c3ccc(C)cc3)ccc21 0.64%
CCOC(=O)c1csc(NC(=O)C2CCCN(S(=O)(=O)c3ccc(Cl)s3)C2)n1 (stereo unspecified) 3.42%
COc1ccc(CCC(C)N2CCc3ccccc3C2)cc1 (stereo unspecified) 0%
C=C1C(C(C)C)N(C)C2=NC(c3ccccc3)CC(=O)N12 (stereo unspecified) 1.74%
COc1ccc(C(C)=O)cc1CSc1nc2nc(C)cc(C)n2n1 -4%
COc1ccc(-c2cc(-c3nnc(SCc4ccc([N+](=O)[O-])cc4)n3N)[nH]n2)cc1 -1.38%
CCCOc1ccc(Oc2c(Cl)cnn(Cc3cccc4ccccc34)c2=O)cc1 -4.41%
C#CCNC(=O)C[C@H]1C[C@@]2(C(=O)OC)C(=C[C@H](C(C)C)O[C@@H]2C2CC2)N(Cc2ccco2)C1=O 0.25%
O=C(NCc1ccccn1)c1cnc2sccn2c1=O 3.23%
O=C(Nc1nnc(-c2ccccc2F)s1)c1ccccc1F 5.09%
O=C(Cc1coc2ccc3ccccc3c12)NCc1cccs1 0.4%
CCCC[C@H](C(=O)N(CC)c1ccccc1)[C@@H](O)c1ccc2ccccc2c1 -3.33%
COC(=O)c1cc(N2CCNCC2)nc2ccccc12 -3.62%
CCOC(=O)c1ccc(NC(=O)Cn2cnc3cc(C)c(C)cc32)cc1 -0.18%
CCOc1ccc(CN2CCN(Cc3ccc(C)o3)CC2CCO)cc1 (stereo unspecified) -3.16%
O=C(Nc1cc(F)cc(F)c1)OC1CCC12CCC(c1ccccc1)CC2 (stereo unspecified) -2.65%
O=C(NCC1COc2ccccc2O1)c1ccc(NC(=O)c2cc(F)ccc2F)cc1 (stereo unspecified) -2.1%
Cc1ccccc1NC(=O)C1CCN(c2ncccn2)CC1 -1.73%
CCC(CO)Nc1cccc2c1S(=O)(=O)N(Cc1cn(Cc3ccccc3C(F)(F)F)nn1)Cc1ccccc1O2 (stereo unspecified) -2.25%
Cn1c(SCC(=O)N2CCCC2)nnc1-c1ccc2c(c1)OCO2 0.18%
CCOC(=O)[C@]12CCCC3=C1N(CCC3)C(=O)[C@@H](CC(=O)NCc1cccs1)C2 -1.84%
Cc1cc(C)n2ncc(C(=O)Nc3ccc4c(c3)OCCO4)c2n1 1.44%
COc1ccc(C2CC=C(C(=O)O)C(c3ccccc3F)N2S(=O)(=O)c2ccc(C)cc2)cc1OC (stereo unspecified) -2.7%
C=CCN1C(=O)[C@@H](CC(=O)NCCCCc2ccccc2)[C@]2(C(=O)OCC)CCCCC/C=C/12 -2.38%
COc1ccc(-n2nc(C(=O)NCC(=O)N3CCCCCC3)c3ccccc3c2=O)cc1Cl -4.29%
O=C(c1ccncc1)N1CC[C@H]2[C@H](CCCN2Cc2ccc(F)cc2)C1 1.57%
COc1ccc(CSc2nnc(SCC(=O)Nc3ccccc3C(F)(F)F)s2)cc1 -4.35%
CCN(CC)C(=O)CC[C@H]1CC[C@]2(CCCN(Cc3ccc(Cl)cc3)C2)O1 3.81%
CN(CCc1ccccc1)C(=O)Cn1nc(-c2ccccc2)ccc1=O -1.71%
COc1ccccc1C(=O)CSc1nnc(-c2ccccn2)n1-c1ccccc1 -0.35%
O=C(CSc1nnc(-c2ccccn2)n1-c1ccccc1)Nc1ccc2cn[nH]c2c1 3.75%
COc1ccc(-n2c(SCC(=O)Nc3ccccc3-c3ccccc3)nnc2-c2cccnc2)cc1 -1.52%
Cc1ccc(S(=O)(=O)/N=C(/Nc2ccc3[nH]c(=O)[nH]c3c2)c2ccccc2)cc1 -0.12%
C[C@@H]1COc2cccc(N3CCCC3)c2S(=O)(=O)N1C -1.59%
O=C(CN(C(=O)c1csnn1)c1ccc(Br)cc1)NC1CCCC1 1.56%
O=C(CN(C(=O)c1nsc(Cl)c1Cl)c1cccc(F)c1)NC1CCCC1 -3.15%
CC(=O)O[C@@]1(C(C)=O)CCC2[C@H]3C=C(C)C4=CC(=O)CC[C@@]4(C)C3CC[C@]21C (stereo partly specified) -5.1%
Cc1ccc(/C=N/NC(=O)c2sccc2OCc2ccc(F)cc2)cc1 -2.37%
COP(=O)(O)CNC(=O)OCc1ccccc1 2.52%
Cc1ccc(NC(=S)NNC(=O)CSc2nnc(SCc3ccccc3Cl)s2)cc1 3.99%
CCOC(=O)C1(Cc2ccccc2)CCN(Cc2cn(C(C)=O)c3ccccc23)CC1 -1.3%
COc1ccc(Cn2cc(CN3[C@@H](CC(C)C)COc4cc(Br)ccc4S3(=O)=O)nn2)cc1 3.34%
C=CCOC/C=C/C#CCN(CC=C)Cc1ccc(OC)cc1OC 5.5%
c1coc(CCNc2ncnc3ccc(-c4ccc5c(c4)OCO5)cc23)c1 2.41%
OCCN1CCOCCOCCN(CCO)CCN(CCO)CC1 -1.91%
CC(C)(C)NC(=O)C(c1cccnc1)N(C(=O)c1cnco1)c1ccc(C(C)(C)C)cc1 (stereo unspecified) 0.93%
